# GPR151 ag: activators of human GPR151, primary screen, cell-based, PathHunter beta-arrestin, luminescence. G-protein coupled receptor 151 (Homo sapiens), Q8TDV0. PathHunter beta-arrestin GPR151 cells. activation, % at 11.2 µM. 650,000 tested, 1% active; in the data active = activation above about 4.9%;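 also: 0% = median of compound wells and 100% = cells with positive control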
# Target sequence (Q8TDV0 whole entry, looked up): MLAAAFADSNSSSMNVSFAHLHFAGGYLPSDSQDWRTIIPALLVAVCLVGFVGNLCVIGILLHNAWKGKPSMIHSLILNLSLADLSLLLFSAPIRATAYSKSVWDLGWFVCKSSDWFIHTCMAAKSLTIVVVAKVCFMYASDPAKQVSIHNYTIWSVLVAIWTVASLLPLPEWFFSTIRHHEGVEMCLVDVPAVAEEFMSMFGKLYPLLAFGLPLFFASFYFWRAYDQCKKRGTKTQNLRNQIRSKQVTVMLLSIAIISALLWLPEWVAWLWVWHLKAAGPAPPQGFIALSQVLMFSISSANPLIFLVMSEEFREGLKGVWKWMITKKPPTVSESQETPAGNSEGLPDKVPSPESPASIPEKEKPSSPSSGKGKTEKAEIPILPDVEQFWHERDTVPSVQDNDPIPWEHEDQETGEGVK
# MITF primary: MITF inhibitors, primary screen, biochemical, AlphaScreen, human. 650,000 tested, 0.91% active. AlphaScreen MITF homodimerization, bead proximity signal. inhibition, % at 2.6 µM. AID 1259374, 2018; in the data active = inhibition above about 50%;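 also: 0% = vehicle wells with protein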
# FBW7 act: FBW7 E3 ligase activators, primary screen, biochemical, AlphaScreen, human. F-box/WD repeat-containing protein 7 (Homo sapiens), Q969H0. AlphaScreen FBW7–phospho-cyclin E peptide binding, activator screen. normalized activity (activation), % at 26.1 µM. 650,000 tested, 0.13% active; in the data active = normalized activity above about 1.9%;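 also: purified mutant Fbw7 with reduced substrate affinity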
# TEAD-YAP block: TEAD-YAP interaction inhibition, primary screen, TEAD-YAP interaction inhibitor project, luminescence, HEK-TIYL cells | TEAD-Gal4/YAP UAS-luciferase luminescence | AID 1259422, 2018 | 640,000 tested, 1.4% active | inhibition, % at 9.12 µM; in the data active = inhibition above about 32%;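 also: 0% = median of test compound wells and 100% = reference inhibitor wells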
# An asterisk follows results filed as active; . = no result shown. Compounds with a hit are over-represented: about 3.5% of the library has one in this group of screens.
SMILES,GPR151 ag,MITF primary,FBW7 act,TEAD-YAP block
CCCCc1ccc(C(=O)Nc2cc3ccccc3oc2=O)cc1,1,-1,0,55*
COc1cccc(-c2cnn3c(N4CCC[C@H]4CO)ccnc23)c1,-1,3,0,59*
N#CC1=C(N)N(c2sc3c(c2C#N)CCCCC3)C2=C(C(=O)CCC2)C1c1ccccc1 (stereo not drawn),1,0,0,14
COc1ccc(NS(=O)(=O)c2cccc3cccnc23)cc1OC,1,11,0,16
Cc1ccnc(NC(=O)COc2ccc(Br)cc2Cl)c1,-2,-6,0,93*
O=C(Nc1ccc(S(=O)(=O)N2CCCCC2c2cccnc2)cc1)c1ccc([N+](=O)[O-])cc1 (stereo not drawn),0,10,0,36*
O=C(N/N=C/C1CC2CCC1C2)c1cccc2ccccc12 (stereo not drawn),0,-7,0,37*
COc1ccccc1-n1c(N)c(C(=O)NCc2ccco2)sc1=S,0,12,0,-14
CCc1ccc(C2=CC(c3ccc(OC)c(OC)c3)n3ncnc3N2)cc1 (stereo not drawn),5,-2,0,33*
COc1ccccc1-c1c(C(F)(F)F)oc2cc(OC(=O)C(C)C)ccc2c1=O,0,12,0,7
O=C(Nc1ccc(S(=O)(=O)N2CCCCC2)cc1)c1ccc(CN2CCc3ccccc3C2)cc1,1,17,1,65*
Cc1ccc2c(c1)C=C/C(=C\c1cccc[n+]1C)N2C,1,12,0,84*
Cc1ccc(NC(=O)c2c(O)c3c([nH]c2=O)CCCC3)cc1,-1,2,0,2
O=C(Cc1ccccc1)N1CCC(C(=O)N2CCN(c3ccccc3)CC2)CC1,-2,0,0,4
O=C(Nc1ccc(Cl)cc1)c1nn2cccnc2c1Cl,0,5,0,-66
OC(COc1ccccc1)CN1CCOCC1 (stereo not drawn),0,-1,0,1
COc1cccc(C(=O)O/N=C(\N)c2cccnc2)c1,-4,9,0,-41
COc1cc(OC)cc(C(=O)NN=C2CCN(C)CC2)c1,1,18,0,51*
O=CNc1cccc2c1sc1nc[nH]c(=O)c12,2,8,0,53*
Cc1ccc(Nc2nc(-c3c(C)nc4ccccn34)cs2)cc1,2,15,0,53*
CCN1C(=O)N[C@H](c2ccc(Br)cc2)C(C(=O)OC)=C1C,0,19,0,.
CCN(CC)CCNC(=O)Cc1c(C(=O)O)n(C)c2ccccc12,-1,2,0,0
O=C(CSc1nc2ccccc2o1)Nc1c(Cl)cc(Cl)cc1Cl,-1,6,0,7
COc1ccc(C(=O)OCC(=O)c2cc(C)n(CC(F)(F)F)c2C)cc1[N+](=O)[O-],0,-6,0,9
CCCNC(=O)Cn1cnc2sc(C(=O)NCCCOC)c(C)c2c1=O,-2,-1,3.2*,-3
SMILES,GPR151 ag,MITF primary,FBW7 act,TEAD-YAP block
COc1ccc(Nc2nc(-c3cc(OC)c(OC)c(OC)c3)nc3ccccc23)cc1OC,1,-3,0,27
COCCOC(=O)c1[nH]c2c(c1C)C(=O)CC(c1ccco1)C2 (stereo not drawn),0,5,0,49*
CCOC(=O)C(CC)/C(C)=N\NC(=O)c1ccccc1O (stereo not drawn),1,0,-1,59*
Cn1ncc2c(Nc3ccc4c(c3)OCCO4)ncnc21,-1,6,0,-35
COc1ccccc1S(=O)(=O)NCCCN(C)C,0,-5,0,5
CCOC(=O)C/C(C)=N/c1ccnn1-c1ccccc1,-4,2,0,76*
Cc1cc(C(=O)COC(=O)c2n[nH]c3ccccc23)c(C)n1CC1CCCO1 (stereo not drawn),-7,-1,0,94*
CCN(CC)c1ccc(NC(=O)c2ccc3c4c(cccc24)CC3)cc1,0,10,0,51*
COc1ccc(-c2cc3nc4c(c(N5CCC(O)CC5)n3n2)CCCC4)cc1,1,-3,0,38*
O=C(CNC1CCCCCC1)Nc1ccccc1N1CCCCC1,3,41,0,-5
O=C(OCc1ccccc1)N1CCN2C(=O)[C@@H]3CCCN3C(=O)[C@H]2C1,1,2,0,-5
NNc1ccc2nnc(C(F)(F)C(F)(F)C(F)(F)F)n2n1,0,5,1.9*,9
O=[N+]([O-])c1ccc(Nc2nc(-c3ccc(O)cc3)cs2)cc1,0,22,0,-3
CC(C)N1CCc2c(sc(NC(=O)/C=C/c3cccs3)c2C(N)=O)C1,4,1,0,-10
O=C(OC[C@H]1O[C@H](OC(=O)c2cc(O)c(O)c(OC(=O)c3cc(O)c(O)c(O)c3)c2)[C@H](OC(=O)c2cc(O)c(O)c(OC(=O)c3cc(O)c(O)c(O)c3)c2)[C@@H](OC(=O)c2cc(O)c(O)c(OC(=O)c3cc(O)c(O)c(O)c3)c2)[C@@H]1OC(=O)c1cc(O)c(O)c(OC(=O)c2cc(O)c(O)c(O)c2)c1)c1cc(O)c(O)c(OC(=O)c2cc(O)c(O)c(O)c2)c1,0,112*,0,4
O=C(CSc1nc2ccccc2n1S(=O)(=O)c1ccccc1)NCCc1ccccc1,1,-8,0,-9
O=C(NCCCN1CCOCC1)c1ccc2nc(-c3ccco3)c(-c3ccco3)nc2c1,0,14,-1,3
CCOC(=O)c1c(NC(=O)C2C3C=CC(C3)C2(C)C(=O)O)sc2c1CCCC2 (stereo not drawn),2,60*,-1,40*
COc1ccc(N2C(=O)C(Cl)=C(Nc3ccccc3)C2=O)cc1,2,17,0,2
Cc1cc(OCCOCCN2CCCC2)ccc1C(C)C,4,25,0,2
OC[C@@H]1CCCN1c1ccnc2c(-c3ccc4ccccc4c3)cnn12,-3,-10,0,60*
CC1(C)CC(=O)C2=C(C1)OC(N)=C(C#N)C2c1cc(C(C)(C)C)c(O)c(C(C)(C)C)c1 (stereo not drawn),1,11,0,80*
NC(=O)N/N=C/c1c2ccccc2cc2ccccc12,1,17,2.0*,3
Cc1ccc(-c2c(N3CCN(c4ccccc4F)CC3)c(=O)c2=O)cc1,3,-10,0,0
Cc1ccc(N/C(N)=N/c2nc(CSc3nnc(C)s3)cc(=O)[nH]2)c(C)c1,0,17,0,44*
SMILES,GPR151 ag,MITF primary,FBW7 act,TEAD-YAP block
Oc1ccc(Cl)c2cccnc12,-1,18,0,4
O=C(CN1CCCC1)N1CCC(c2nc3sc4c(c3c(=O)[nH]2)CCCC4)CC1,1,2,0,-8
CN1CCC(=NNC(=O)c2c[nH]c3ccccc23)CC1,-1,5,0,-7
Cn1c(SCC(=O)O)nnc1-c1ccccc1O,1,5,0,44*
COc1cc(C2CC(c3ccc(Cl)cc3)Nc3ncnn32)cc(OC)c1OC (stereo not drawn),4,6,0,54*
CCOC(CCCNc1ncnc2sccc12)OCC,2,6,0,25
